A selection: hits, their analogues and other compounds. The true share with any hit is near 4.8%.
hcDAF12 agonist: activators of H. contortus DAF-12 nuclear receptor. HEK293 hcDAF-12 lit1-tk-luc reporter, luminescence; 0% DMSO, 100% Δ7-dafachronic acid. activation, % at 6.8 µM. hit rate 1.4% among 370,000;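 active = activation above the mean of all tested compounds plus 3 SD, cut at about 5.5% in these data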;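 also: 100% = response to 3 µM Δ7-dafachronic acid high control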
DAX1 inh-1: inhibits human nuclear receptor DAX1; HEK293 Gal4-DAX1 luciferase reporter, luminescence; hit rate 0.99% among 340,000; P51843; inhibition, % at 6.75 µM;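 active = inhibition above the mean over all tested compounds plus 3 SD, cut at about 4.2% in these data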;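 also: 0% = DAX1-transfected cells with DMSO and 100% = empty-vector control cells with DMSO; inhibition shows as a rise in luminescence from relieved DAX1 repression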
SMARCA2 act: SMARCA2 function activation, primary screen; MG213 cells, MMTV-luciferase reporter, dexamethasone, overnight; activation, % at 9.1 µM; hit rate 1% among 370,000; in the data active = activation above about 7.8%;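 also: 0% = vehicle wells and 100% = reference activator wells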
ssDAF12 agonist: S. stercoralis DAF-12 activation, primary screen. HEK293 ssDAF-12/GRIP1 lit1-tk-luc reporter, luminescence; % of 3 µM dafachronic acid response. activation, % at 6.8 µM. hit rate 1% among 370,000;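 active = activation above the mean over all tested compounds plus 3 SD, cut at about 0.9% in these data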;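 also: 0% = DMSO-only wells and 100% = 3 µM delta7-dafachronic acid wells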
DAX1 inh-2: inhibitors of DAX1 repression of SF-1 activated StAR promoter | inhibition, % at 6.8 µM | HEK293T StAR-luciferase reporter, SF-1/DAX-1 repression relief | AID 652010 | hit rate 1.1% among 370,000;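 active = inhibition above the mean over all tested compounds plus 3 SD, cut at about 3.6% in these data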;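 also: 0% = DAX-1 cells with DMSO and 100% = cells lacking DAX-1 with DMSO; higher inhibition means more luminescence from relief of DAX-1 repression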
hgDAF-12 ag: hgDAF-12 agonism, primary luciferase screen; HEK293 GAL4-hgDAF12 UAS-luciferase reporter, agonist luminescence; normalized to butyrate control; activation, % at 6.8 µM; hit rate 1.8% among 370,000; AID 687014;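 active = activation above a cutoff set at the mean of all screened compounds plus 3 SD, cut at about 10% in these data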;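 also: 0% = DMSO wells and 100% = sodium butyrate wells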
LXRb hcDAF ctr: activates human LXR-beta, counter-screen for hcDAF-12 agonists | HEK293 Gal4-LXR tk-luc reporter, luminescence, 24 h; normalized: DMSO 0%, positive control 100% | AID 743027 | 3,400 tested, under 10 active | shares compounds with hcDAF12 agonist | activation, % at 6.8 µM;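 active = mean percent activation of the reporter above a cutoff set as the average over tested compounds plus their standard deviation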
Target sequence (P55055 whole entry, looked up, the tested form may be a part): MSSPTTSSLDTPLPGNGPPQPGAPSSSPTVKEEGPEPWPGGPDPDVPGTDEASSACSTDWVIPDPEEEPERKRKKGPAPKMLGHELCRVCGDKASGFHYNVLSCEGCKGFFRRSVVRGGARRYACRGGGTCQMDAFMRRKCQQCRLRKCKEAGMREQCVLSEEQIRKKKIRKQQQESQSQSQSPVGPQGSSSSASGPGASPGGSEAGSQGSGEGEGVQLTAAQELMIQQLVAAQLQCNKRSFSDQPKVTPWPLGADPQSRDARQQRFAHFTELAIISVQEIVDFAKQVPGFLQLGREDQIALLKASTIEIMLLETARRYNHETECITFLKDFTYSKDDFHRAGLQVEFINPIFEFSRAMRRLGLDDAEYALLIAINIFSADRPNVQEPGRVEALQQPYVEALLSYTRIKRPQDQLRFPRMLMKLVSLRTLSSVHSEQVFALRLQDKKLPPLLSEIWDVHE
hcDAF12 ag: hcDAF-12 agonism, confirmation assay. shares compounds with hcDAF12 agonist. HEK293 hcDAF-12 lit1-tk-luc reporter, luminescence; % of Δ7-dafachronic acid response. activation, % at 6.8 µM. hit rate 61% among 3,400. AID 743032;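 active = mean activation across triplicate tests above the threshold derived from the earlier primary screen, cut at about 5.5% in these data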;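 also: 0% = DMSO only wells and 100% = 3 µM Δ7-dafachronic acid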
* marks the source's active call; other numbers are inactive results; nt = not tested or not shown.

SMILES	hcDAF12 agonist	DAX1 inh-1	SMARCA2 act	ssDAF12 agonist	DAX1 inh-2	hgDAF-12 ag	LXRb hcDAF ctr	hcDAF12 ag
O=C(NNC(=S)Nc1ccccc1)Nc1ccccc1	3	1	6	0	2	8	nt	nt
Cc1nc(-c2ccc(NC(=O)c3ccccc3)cc2)cs1	6.7*	-2	3	1.2*	4.5*	12*	2	8.0*
Cc1cc(C)c(NC(=O)NC(=O)c2cccc(F)c2)c(C)n1	2	2	0	0	1	2	nt	nt
Cc1cc(OCc2ccc(C(=O)NN=C3CCCC3)cc2)ccc1Cl	9.9*	0	2	0	0	8	0	9.4*
N/C(=N\OC(=O)c1ccccc1Cl)c1ccc(Cl)cc1	9.1*	2	8	1.5*	2	9	1	15*
CNS(=O)(=O)c1ccc(NC(=O)c2ccoc2C)cc1	1	1	3	-1	0	2	nt	nt
CC(=O)Nc1cccc(C(=O)N/N=C/c2c[nH]c3ccccc23)c1	8.5*	1	2	0.9*	0	9	0	4
Cc1ccc(C)c(NC(=O)CNC(=O)N2CC(=O)Nc3ccccc32)c1	-1	0	0	-1	0	1	nt	nt
O=C(CSc1nccc2ccccc12)N1CCN(c2ccccn2)CC1	8.2*	-1	-6	-1	3	2	0	1
Cc1cc(C)cc(NC(=O)CSc2nccn2Cc2ccco2)c1	-1	0	4	-1	-2	0	nt	nt
Cc1sc2c(c1C)CN(C(C)(C)C)CN2C(=O)c1ccccc1	6.8*	1	4	1	1	9	0	6.4*
COc1cc(/C=C/C(=O)Nc2nnc(CC(C)(C)C)s2)cc(OC)c1OC	0	0	1	-1	0	-1	nt	nt
Nc1ccc(N=Nc2ccccc2)c2ccccc12	8.2*	1	2	1	0	1	0	5
O=C(c1ccc(Cl)s1)N1CCCC1	0	2	-1	0	0	-2	nt	nt
Cn1cc(C(=O)Nc2ccccn2)c(=O)c2ccccc21	7.0*	3	4	1.7*	0	5	1	12*
CC1(C)OC2OC3C(CN)OC(c4ccccc4)OC3C2O1 (stereo not given)	0	0	-4	-1	0	2	nt	nt
Cc1ccc(C(=O)COC(=O)c2cccs2)cc1	7.0*	2	2	1	4.5*	9	1	5
COC(=O)C12C=C3CC(C)=C3C(=O)N1Cc1[nH]c3ccccc3c1C2 (stereo not given)	8.1*	nt	-1	0	0	2	0	5.9*
CN1CCN(C(=O)CNC(=O)c2cccs2)CC1	7.8*	3	0	0	1	3	0	1
COc1ccc(C(=O)NC(=S)Nc2ccc(CN3CCCCC3)cc2)cc1Cl	-3	0	0	-2	-1	-4	nt	nt
c1ccc(CN=C2NN=C(c3ccccc3)CS2)cc1	2	0	2	1	2	9	nt	nt
CCOC(=O)N1CCC(NC(=O)c2cc3c(-c4ccc(Cl)cc4)nn(C)c3s2)CC1	7.8*	0	1	0	1	0	0	0
CCOc1cc(NC(=O)C2CCCO2)c(OCC)cc1NC(C)=O (stereo not given)	1	1	-1	-1	0	-1	nt	nt
CC(C)Oc1ccc(C(=O)Nc2nc3ccccc3[nH]2)cc1	8.7*	-2	2	0	1	2	0	-1

Assay outcomes as filed in PubChem BioAssay.
